Experimental data published in PMC5540273 (PLoS ONE, 2017).

How the values were obtained:
Conditions in all cases: concentration: 1 μM, replicates: in singlicate; n = 1
[1] = tested on: T1, YANK2
T1 construct: gene STK32B

[2] = tested on: T2, YANK3
T2 construct: gene STK32C

[3] = tested on: T3, YES
T3 construct: gene YES1

[4] = tested on: T4, YSK1
T4 construct: gene STK25

[5] = tested on: T5, YSK4
T5 construct: gene MAP3K19

[6] = tested on: ZAK
[7] = tested on: ZAP70
[8] = tested on: T6, p38-alpha
T6 construct: gene MAPK14

[9] = tested on: T7, p38-beta
T7 construct: gene MAPK11

[10] = tested on: p38-delta
[11] = tested on: T8, p38-gamma
T8 construct: gene MAPK12
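Further: KINOMEscan kinase panel screen.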

| SMILES | %Inh [1] [%] | %Inh [2] [%] | %Inh [3] [%] | %Inh [4] [%] | %Inh [5] [%] | %Inh [6] [%] | %Inh [7] [%] | %Inh [8] [%] | %Inh [9] [%] | %Inh [10] [%] | %Inh [11] [%] |
| --- | --- | --- | --- | --- | --- | --- | --- | --- | --- | --- | --- |
| CCn1c(-c2c(N)noc2C)nc2cnccc21 [SB-737856] | 0 | 17 | 19 | 58 | 44 | 30 | 0 | 0 | 0 | 16 | 0 |
| COc1ccc2cc(-c3nc(-c4ccccc4C(C)C)[nH]c3-c3ccncc3)ccc2c1 [SB-660566] | 62 | 53 | 25 | 31 | 45 | 31 | 0 | 3 | 2 | 44 | 0 |
| CC(C)c1cc(-c2ccc3c(N)n[nH]c3c2)nc(N)n1 [GSK2250882] | 0 | 19 | 16 | 14 | 33 | 11 | 0 | 9 | 0 | 18 | 43 |
| CNc1cc(-c2ccc3c(N)n[nH]c3c2)nc(N)n1 [GSK2224810] | 8 | 0 | 0 | 6 | 58 | 0 | 0 | 23 | 0 | 38 | 0 |
| Cc1ccccc1Cn1ccn2c(=O)cc(N3CCOCC3)nc12 [GSK2269905] | 0 | 7 | 19 | 16 | 28 | 0 | 0 | 0 | 0 | 7 | 0 |
| COc1cccc(CNC(=O)NC2CCN(c3ccnc(Nc4ccc(F)cc4)n3)C2)c1 (stereo not shown) [GSK1379723] | 0 | 14 | 8 | 0 | 28 | 100 | 0 | 0 | 0 | 43 | 0 |
| COc1cccc(NC(=O)Nc2ccc(C)c(-c3ccc(C(=O)Nc4ccncc4)cc3)c2)c1 [GSK1398474] | 0 | 10 | 12 | 4 | 24 | 50 | 0 | 6 | 0 | 28 | 27 |
| COC(=O)C(NC(=O)NC1CCN(c2ccnc(Nc3ccc(F)cc3)n2)C1)c1ccccc1 (stereo not shown) [GSK1379712] | 0 | 0 | 0 | 14 | 32 | 0 | 4 | 12 | 0 | 37 | 23 |
| CC(=O)c1c(C)c2cnc(Nc3ccc(N4CCNCC4)cn3)nc2n(C2CCCC2)c1=O | 0 | 0 | 6 | 0 | 10 | 0 | 0 | 0 | 0 | 22 | 6 |
| COc1cc2ncnc(Nc3cccc(Br)c3)c2cc1OC.Cl [GI230329] | 0 | 13 | 3 | 4 | 63 | 12 | 0 | 47 | 0 | 46 | 66 |
| COC(=O)C(Cc1ccccc1)NC(=O)NC1CCN(c2ccnc(Nc3ccc(F)cc3)n2)C1 (stereo not shown) [GSK1379714] | 0 | 7 | 0 | 0 | 82 | 5 | 7 | 0 | 0 | 0 | 12 |
| CNc1nc(-c2ccc3c(N)n[nH]c3c2)cc(N2C[C@@H](C(=O)NC3CCCCC3)OC[C@H]2C)n1 [GSK2375584] | 2 | 22 | 14 | 5 | 15 | 0 | 0 | 23 | 0 | 42 | 23 |
| FC(F)(F)c1ccccc1-c1cc(-c2c[nH]nc2-c2ccccn2)ccn1 [GW679396] | 18 | 13 | 0 | 0 | 0 | 0 | 0 | 95.4 | 18 | 17 | 0 |
| Cc1c(Cn2c(C)c(C)n3c(=O)cc(N4CCOCC4)nc23)cccc1C(F)(F)F [GSK2328680] | 0 | 0 | 7 | 14 | 0 | 16 | 0 | 21 | 0 | 33 | 0 |
| CNC(=O)c1ccc(C)c(-n2c(C)cc(OCc3ccc(F)cc3F)c(Br)c2=O)c1 | 0 | 0 | 0 | 0 | 0 | 0 | 0 | – | 94.5 | 0 | 0 |
| CC(=O)c1cccc(NC(=O)NC2CCN(c3ccnc(Nc4ccc(F)cc4)n3)C2)c1 (stereo not shown) [GSK1379710] | 0 | 6 | 0 | 0 | 20 | 9 | 0 | 30 | 0 | 14 | 3 |
| CS(=O)(=O)Cc1ccc(Nc2nccc(-c3c(-c4cccc(NC(=O)C5CCCCC5)c4)nn4ncccc34)n2)cc1 [GSK350559] | 13 | 3 | 36 | 0 | 16 | 15 | 22 | 2 | 6 | 0 | 43 |
| Cc1ccc(NC(=O)c2ccc(Cl)cc2)cc1-c1ccc(C(=O)Nc2ccncc2)cc1 [GSK1398467] | 10 | 17 | 18 | 0 | 40 | 17 | 6 | 65 | 29 | 27 | 0 |
| O=C1NC(=O)C(c2ccc(Cl)cc2)=C1Nc1ccc(O)cc1 [SB-340867] | 0 | 0 | 0 | 8 | 10 | 22 | 0 | 0 | 0 | 0 | 0 |
| c1ccc(-c2ccnc3[nH]ccc23)cc1 [SB-693578] | 0 | 8 | 14 | 1 | 93.5 | 25 | 55 | 3 | 0 | 39 | 0 |
| Nc1cccc(-c2ccc3c(N)n[nH]c3c2)n1 [GSK2192730] | 0 | 0 | 0 | 26 | 83 | 10 | 3 | 8 | 0 | 22 | 0 |
| CC(C)c1ccc(O)cc1Nc1ccnc2ccc(C(F)(F)F)cc12 [GW482059] | 2 | 0 | 0 | 0 | 73 | 9 | 0 | 0 | 0 | 1 | 0 |

| SMILES | %Inh [1] [%] | %Inh [2] [%] | %Inh [3] [%] | %Inh [4] [%] | %Inh [5] [%] | %Inh [6] [%] | %Inh [7] [%] | %Inh [8] [%] | %Inh [9] [%] | %Inh [10] [%] | %Inh [11] [%] |
| --- | --- | --- | --- | --- | --- | --- | --- | --- | --- | --- | --- |
| CNc1nc(-c2ccc3c(N)n[nH]c3c2)cc(N2C[C@@H](C(=O)Nc3ccccc3)CC[C@H]2C)n1 [GSK2298859] | 89 | 32 | 2 | 0 | 17 | 0 | 0 | 22 | 0 | 0 | 0 |
| CC[C@@H]1CO[C@H](C(=O)Nc2ccccc2)CN1c1cc(-c2ccc3c(N)n[nH]c3c2)nc(NC)n1 [GSK2376236] | 77 | 0 | 0 | 6 | 1 | 0 | 0 | 8 | 0 | 26 | 0 |
| Cc1ccc(NC(=O)Nc2ccc(Cl)c(C(F)(F)F)c2)cc1-c1ccc(C(=O)Nc2ccncc2)cc1 [GSK1398470] | 0 | 10 | 7 | 0 | 72 | 59 | 0 | 95.9 | 96.2 | 0 | 27 |
| COc1nccc(-c2c(-c3ccc(F)cc3)ncn2CCCN2CCOCC2)n1 [SB-282852] | 0 | 0 | 0 | 0 | 0 | 11 | 31 | 81 | 62 | 0 | 46 |
| Cc1ccc(NC(=O)Nc2ccccc2)cc1-c1ccc(C(=O)Nc2ccncc2)cc1 [GSK1398471] | 5 | 0 | 12 | 21 | 94.6 | 53 | 0 | 0 | 0 | 19 | 12 |
| CCc1ccc(-c2ccc3c(c2)-c2n[nH]cc2S(=O)(=O)N3C)cc1 | 0 | 0 | 0 | 0 | 0 | 5 | 3 | 0 | 0 | 0 | 0 |
| Cc1ccc(NC(=O)Nc2ccc(Cl)cc2)cc1-c1ccc(C(=O)Nc2ccncc2)cc1 [GSK1398472] | 4 | 0 | 17 | 15 | 56 | 64 | 7 | 72 | 34 | 42 | 23 |
| Cn1cncc1C(=O)NC1CCN(c2ccnc(Nc3ccc(F)cc3)n2)C1 (stereo not shown) [GSK1379717] | 4 | 0 | 12 | 0 | 38 | 100 | 43 | 0 | 0 | 5 | 0 |
| Nc1nccc(-c2c(-c3ccc(F)cc3)ncn2C2CCN(Cc3ccccc3)CC2)n1 [SB-219980] | 64 | 30 | 0 | 0 | 34 | 0 | 21 | 99.7 | 18 | 0 | 0 |
| Nc1ncnc2occ(-c3ccc4c(c3)CCN4C(=O)Cc3cc(F)ccc3F)c12 [GSK2645446] | 0 | 0 | 0 | 4 | 66 | 0 | 0 | 0 | 0 | 24 | 7 |
| COC(=O)c1cccc(NC(=O)NC2CCN(c3ccnc(Nc4ccc(OC)cc4)n3)C2)c1 (stereo not shown) [GSK1379746] | 0 | 8 | 13 | 0 | 22 | 0 | 0 | 3 | 0 | 6 | 0 |
| COc1ccc(Nc2nccc(NCCNC(=O)Nc3cc(C)ccc3C)n2)cc1 [GSK1379899] | 0 | 0 | 0 | 0 | 4 | 3 | 0 | 0 | 0 | 21 | 0 |
| COc1ccc(-c2coc3ccc(-c4nnc(C)o4)cc23)cc1 | 9 | 9 | 0 | 1 | 0 | 0 | 18 | 0 | 14 | 0 | 0 |
| Cc1c(Cn2c3ccccc3n3c(=O)cc(N4CCOCC4)nc23)cccc1C(F)(F)F [GSK2306394] | 0 | 13 | 6 | 0 | 7 | 1 | 0 | 22 | 0 | 17 | 0 |
| Cc1ccccc1-c1cc(-c2c[nH]nc2-c2ccccn2)ccn1 [GW680061] | 0 | 13 | 15 | 3 | 14 | 0 | 0 | 85 | 0 | 28 | 0 |
| Cl.Cl.Cl.N#Cc1ccc(CCNc2nccc(-c3cccc(CN4CCNCC4)c3)n2)cc1 [GSK2137462] | 0 | 3 | 6 | 0 | 10 | 10 | 0 | 0 | 0 | 49 | 27 |
| CS(=O)(=O)CCNCc1nc(-c2ccc3ncnc(Nc4ccc(OCc5ccccc5)c(Cl)c4)c3c2)cs1.Cl [GW582764] | 0 | 40 | 7 | 0 | 30 | 5 | 0 | 0 | 0 | 37 | 0 |
| COc1ccc(CSc2nnc(-c3ccc4c(c3)CCO4)o2)cc1 | 0 | 0 | 0 | 0 | 0 | 0 | 0 | 0 | 0 | 23 | 0 |
| O=c1cc(N2CCOCC2)nc2n(Cc3cccc(Cl)c3Cl)c3ccccc3n12 [GSK2299009] | 0 | 29 | 17 | 21 | 3 | 5 | 0 | 12 | 1 | 16 | 30 |
| CCn1c(-c2ccccc2)nc2cnccc21 [SB-733416] | 0 | 32 | 4 | 0 | 0 | 7 | 0 | 0 | 0 | 56 | 0 |
| COc1ccc(Nc2nccc(-c3ccc(NC(=O)c4cc5cc(F)ccc5[nH]4)cc3)n2)cc1 [GSK1229496] | 0 | 0 | 0 | 0 | 8 | 6 | 0 | 4 | 0 | 43 | 1 |
